Hsp70 activator – Hsp70 transcriptional activation, primary screen. HeLa Hsp70 promoter luciferase reporter, luminescence; scaled: vehicle 0, proteasome-inhibitor control 100%. activation, % at 10 µM. actives 0.04% (n = 200,000). AID 1203;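 active = activation above the mean across all tested compounds plus 3 SD, cutoff set per campaign, cut at about 5.5% in these data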
GAA850 FXN act – frataxin GAA850 promoter activation. HEK293 lucGAA850 FXN promoter luciferase reporter, 24 h; percent of 10 µM SAHA response. activation, % at 6 µM. actives 0.56% (n = 360,000);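 active = activation above the average of all compounds screened plus 3 SD, cutoff fixed separately per campaign, cut at about 7.5% in these data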
SMARCA2 act – increases SMARCA2 function in MMTV reporter cells | MG213 cells, MMTV-luciferase reporter, dexamethasone, overnight | activation, % at 9.1 µM | actives 1% (n = 370,000); in the data active = activation above about 7.8%
HIF activator – HIF pathway transcriptional activation | U2OS HRE-luciferase reporter, luminescence; normalized: DMSO 0%, desferrioxamine 100% | activation, % at 7.5 µM (by protocol) | actives 0.32% (n = 300,000);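 active = mean activation of at least 10% of the iron chelator positive control signal, with at least half of replicates also reaching 10%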
GalR3 antagonist – human GalR3 antagonism. HEK293 GalR3-CNG cAMP membrane potential fluorescence; galR3 body fused to GalR1 C-terminus. actives 0.44% (n = 360,000). inhibition, % at 3 µM. AID 651719;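 active = inhibition above the screen-wide average plus 3 SD, cut at about 13% in these data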;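 also: forskolin and galanin both at EC90 stimulate the cells; cAMP rise reported by CNG channel membrane potential dye signal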
Target sequence (O60755 1-299 limits assumed): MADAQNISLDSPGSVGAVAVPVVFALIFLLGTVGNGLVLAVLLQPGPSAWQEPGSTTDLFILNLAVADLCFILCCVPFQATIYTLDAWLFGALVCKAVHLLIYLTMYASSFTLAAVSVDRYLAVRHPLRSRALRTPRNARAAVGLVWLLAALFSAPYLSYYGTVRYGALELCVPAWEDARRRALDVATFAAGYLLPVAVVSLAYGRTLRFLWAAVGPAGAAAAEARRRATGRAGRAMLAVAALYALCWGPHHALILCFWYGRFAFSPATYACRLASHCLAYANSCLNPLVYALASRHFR
GAA30 FXN cntr – GAA30 FXN promoter activation counter-screen. AID 588350. actives 66% (n = 1,900). activation, % at 6 µM. shares compounds with GAA850 FXN act. HEK293 lucGAA30 FXN promoter luciferase, 24 h; DMSO = 0%, 5 µM ipriflavone = 100%;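 active = mean activation above the mean of solvent-only control wells plus 3 SD, cut at about 22% in these data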;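 also: counterscreen of GAA850 promoter hits where activity marks nonselective or luminescence artifacts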
FXN GAA850 conf – confirmation of GAA850 frataxin (FXN) promoter activators | shares compounds with GAA850 FXN act | activation, % at 6 µM | actives 86% (n = 1,900) | HEK293 lucGAA850 FXN promoter luciferase reporter, 24 h; 100% = activation by SAHA;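 active = mean activation above a set limit taken from the primary screen, cut at about 8% in these data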
Numbers stand for hits. A selection: hits, their analogues and other compounds. The true share with any hit is near 2.2%.

What do the screens show for `O=C(O)Cn1c(SCc2ccccc2)nc2ccccc21`?
Hsp70 activator: inactive; GAA850 FXN act: inactive; SMARCA2 act: inactive; HIF activator: inactive; GalR3 antagonist: inactive

Results for OC12CCCCC1C(c1ccc3c(c1)OCO3)N(Cc1cccc(F)c1)CC2 (stereo not given) ?
Hsp70 activator: inactive; GAA850 FXN act: 11.7; SMARCA2 act: inactive; HIF activator: inactive; GalR3 antagonist: inactive; GAA30 FXN cntr: inactive; FXN GAA850 conf: 12.7

Results for CC(C)c1ccc(NC(=O)N2CCc3ccccc3C2)cc1 ?
Hsp70 activator: inactive; GAA850 FXN act: 9.0; SMARCA2 act: inactive; HIF activator: inactive; GalR3 antagonist: inactive; GAA30 FXN cntr: 112.8; FXN GAA850 conf: 31.9

Results for Cc1ccc(NC(=O)c2c(Cl)nc3ccccn23)cc1 ?
Hsp70 activator: inactive; GAA850 FXN act: 10.4; SMARCA2 act: inactive; HIF activator: inactive; GalR3 antagonist: inactive; GAA30 FXN cntr: 116.2; FXN GAA850 conf: 36.8

Results for O=C1COc2ccccc2C(c2nnnn2Cc2ccccc2)N1Cc1cccs1 (stereo not given) ?
SMARCA2 act: inactive

What do the screens show for `CCCN1C(=O)/C(=C/c2cc(C)n(C)c2C)SC1=Nc1ccc(OC)cc1`?
Hsp70 activator: inactive; GAA850 FXN act: 15.4; SMARCA2 act: inactive; HIF activator: inactive; GalR3 antagonist: inactive; GAA30 FXN cntr: inactive; FXN GAA850 conf: 11.9

Results for O=C(Nc1ccccc1C(=O)NC(Cc1ccccc1)C(=O)NC1CCCCC1)c1ccccc1 (stereo not given) ?
Hsp70 activator: inactive; GAA850 FXN act: 7.7; SMARCA2 act: inactive; HIF activator: inactive; GalR3 antagonist: inactive; GAA30 FXN cntr: inactive; FXN GAA850 conf: inactive

Results for COC(=O)c1cccc(OC[C@@H](O)CN2CCC(C(O)(c3ccccc3)c3ccccc3)CC2)c1 ?
SMARCA2 act: inactive

What do the screens show for `COc1ccccc1NC(=O)CN1CCC(n2c(C)nc3cc(F)ccc32)CC1`?
Hsp70 activator: inactive; GAA850 FXN act: 9.1; SMARCA2 act: inactive; HIF activator: inactive; GalR3 antagonist: inactive; GAA30 FXN cntr: inactive; FXN GAA850 conf: 7.8

What do the screens show for `CC(C)OC(=O)CSc1nc(N)c(C#N)cc1C#N`?
Hsp70 activator: inactive; GAA850 FXN act: 8.4; SMARCA2 act: inactive; HIF activator: inactive; GalR3 antagonist: inactive; GAA30 FXN cntr: 63.9; FXN GAA850 conf: 28.9

Results for Cc1cc(=O)oc2cc(OCCCC[n+]3ccccc3)ccc12 ?
GAA850 FXN act: inactive; SMARCA2 act: inactive; HIF activator: inactive; GalR3 antagonist: inactive

Results for O=C(Cc1ccccc1[N+](=O)[O-])NCC(=O)c1ccc2c(c1)OCO2 ?
GAA850 FXN act: inactive; SMARCA2 act: inactive; GalR3 antagonist: inactive

How did O=C(NCc1ccco1)c1ccc(Cn2c(=O)c3ccccc3n(Cc3ccc(Cl)cc3)c2=O)cc1 do in these assays?
Hsp70 activator: inactive; GAA850 FXN act: 14; SMARCA2 act: inactive; HIF activator: inactive; GalR3 antagonist: inactive; GAA30 FXN cntr: 22; FXN GAA850 conf: 14

What do the screens show for `CC(C)c1ccc(-c2c(C#N)c(N)nc(SCC(=O)N3CCCCCC3)c2C#N)cc1`?
Hsp70 activator: inactive; SMARCA2 act: inactive; HIF activator: inactive; GalR3 antagonist: inactive

How did O=C(Nc1cccc(C(F)(F)F)c1)c1ccco1 do in these assays?
Hsp70 activator: inactive; GAA850 FXN act: inactive; SMARCA2 act: inactive; HIF activator: inactive; GalR3 antagonist: inactive

How did Cc1cc(C)cc(C(=O)OCCCN(C)C2CN(Cc3cn(Cc4ccccc4C(F)(F)F)nn3)S(=O)(=O)C2)c1 (stereo not given) do in these assays?
SMARCA2 act: inactive

How did O=C(/C=C/c1ccccc1[N+](=O)[O-])c1ccccc1Br do in these assays?
Hsp70 activator: inactive; GAA850 FXN act: 9.0; SMARCA2 act: inactive; HIF activator: inactive; GalR3 antagonist: inactive; GAA30 FXN cntr: 74.7; FXN GAA850 conf: 42.9

How did CCOc1ccc(Nc2ccnc3cc(Cl)ccc23)cc1 do in these assays?
GAA850 FXN act: inactive; SMARCA2 act: inactive; HIF activator: inactive; GalR3 antagonist: inactive

Results for C=CCN1C(=O)[C@@H](CC(=O)NCc2ccc(C)o2)[C@]2(C(=O)OCC)CCCCC/C=C/12 ?
SMARCA2 act: inactive

What do the screens show for `O=C(O)c1cc(=O)c2ccccc2o1`?
GAA850 FXN act: inactive; SMARCA2 act: inactive; HIF activator: inactive; GalR3 antagonist: inactive

How did C=CCOc1ccc2nc(NC(=O)OC)[nH]c2c1 do in these assays?
Hsp70 activator: inactive; GAA850 FXN act: 7.7; SMARCA2 act: inactive; HIF activator: inactive; GalR3 antagonist: inactive; GAA30 FXN cntr: inactive; FXN GAA850 conf: 41

What do the screens show for `C=CCNc1sc(C(=O)c2ccccc2)c(N)c1-c1nc2ccccc2s1`?
Hsp70 activator: inactive; GAA850 FXN act: 8.0; HIF activator: inactive; GAA30 FXN cntr: inactive; FXN GAA850 conf: 11

Results for CC1Cc2ccccc2N1C(=O)COc1ccc2c(c1)OCO2 (stereo not given) ?
Hsp70 activator: inactive; GAA850 FXN act: 8.0; SMARCA2 act: inactive; HIF activator: inactive; GalR3 antagonist: inactive; GAA30 FXN cntr: 78.6; FXN GAA850 conf: 23.5

What do the screens show for `COc1ccc(-c2nnc(SCC(=O)NN=Cc3c(O)ccc4ccccc34)n2-c2ccc(OC)cc2)cc1`?
SMARCA2 act: inactive

How did N#Cc1ccc(OCC(=O)OCC(=O)Nc2sccc2C(N)=O)cc1 do in these assays?
GAA850 FXN act: inactive; SMARCA2 act: inactive; GalR3 antagonist: inactive

How did COc1ccc2c(c1)OC[C@H]1[C@H]2N2C(=O)CN(CCc3c[nH]c4ccccc34)C(=O)[C@@]2(C)[C@H]1c1ccccc1 do in these assays?
GAA850 FXN act: 7.8; SMARCA2 act: inactive; GalR3 antagonist: inactive; GAA30 FXN cntr: 21.9; FXN GAA850 conf: 17.8

How did CCCCCC(=O)NC1CCCCN(Cc2cccc(Cl)c2)C1=O (stereo not given) do in these assays?
SMARCA2 act: inactive

Results for CCCCCCCCN1C(=O)[C@@H](CC(=O)NCc2cccc(C(F)(F)F)c2)C[C@@]2(C(=O)OC)C1=C[C@H](C(C)C)O[C@@H]2C1CC1 ?
SMARCA2 act: inactive

What do the screens show for `Cc1nn2c(N)c(C#N)cnc2c1-c1ccccc1`?
Hsp70 activator: inactive; GAA850 FXN act: 9.0; SMARCA2 act: inactive; HIF activator: inactive; GalR3 antagonist: inactive; GAA30 FXN cntr: 38; FXN GAA850 conf: 20

Results for Cc1ccc2nc(NC(=O)COC(=O)c3ccc(Br)o3)sc2c1 ?
Hsp70 activator: inactive; GAA850 FXN act: 9.4; SMARCA2 act: inactive; GalR3 antagonist: inactive; GAA30 FXN cntr: 87.5; FXN GAA850 conf: 28.5

Screening results as filed in PubChem.
